Assay results from the supplement of paper PMC8253809.

Key:
Experiment in all cases: growth inhibition (% activity, log2 RLU normalised to DMSO / staurosporine); higher = more growth inhibition
Conditions in all cases: 33 µM
DIPGX29 = test system: DIPGX29 (H3.3 K27M diffuse intrinsic pontine glioma line)
How it was run: (§1)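 The growth-inhibition value comes from CellTiter-Glo luminescence, log2-transformed, normalised per plate to % activity between solvent and positive control wells, and taken as the median over replicates. Treatment of pHGG cell lines and H9-derived neural stem cells with approved drugs was at a single final concentration of about 33 μM, in triplicate, for 7 days at 37 °C, 5% CO2.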

DIPGX37 = test system: DIPGX37 (H3.3 K27M diffuse intrinsic pontine glioma line)
How it was run: as §1

DIPGX7 = test system: DIPGX7 (H3.3 K27M diffuse intrinsic pontine glioma line)
How it was run: as §1

DIPGX9 = test system: DIPGX9 (diffuse intrinsic pontine glioma line)
How it was run: as §1

HGGX39 = test system: HGGX39 (paediatric high-grade glioma line)
How it was run: as §1

HGGX6 = test system: HGGX6 (H3.3 G34R paediatric high-grade glioma line)
How it was run: as §1

HNSC = test system: HNSC
How it was run: as §1

SUDIPGIV = test system: SUDIPGIV (diffuse intrinsic pontine glioma line)
How it was run: as §1

SUDIPGVI = test system: SUDIPGVI (diffuse intrinsic pontine glioma line)
How it was run: as §1

SUDIPGXIII = test system: SUDIPGXIII (diffuse intrinsic pontine glioma line)
How it was run: as §1

Row | Structure (SMILES) | growth inhibition (DIPGX29) [%] | growth inhibition (DIPGX37) [%] | growth inhibition (DIPGX7) [%] | growth inhibition (DIPGX9) [%] | growth inhibition (HGGX39) [%] | growth inhibition (HGGX6) [%] | growth inhibition (HNSC) [%] | growth inhibition (SUDIPGIV) [%] | growth inhibition (SUDIPGVI) [%] | growth inhibition (SUDIPGXIII) [%]
1 | CN(C)[C@@H]1C(O)=C(C(=O)NCN2CCCC2)C(=O)[C@@]2(O)C(O)=C3C(=O)c4c(O)cccc4[C@@](C)(O)[C@H]3C[C@@H]12 | -1.08 | -1.26 | -0.844 | 0.66 | -0.334 | 0.151 | -2.27 | 0.0649 | 2.48 | 0.413
2 | [O-][n+]1cccc(CO)c1 | -0.666 | 1.68 | -0.893 | -0.317 | 0.747 | 0.543 | -0.142 | -0.682 | -0.214 | 2.91
3 | O=C1[C@H](CC[C@H](O)c2ccc(F)cc2)[C@@H](c2ccc(O)cc2)N1c1ccc(F)cc1 | 0.15 | -1.79 | 1.88 | -0.813 | -0.454 | -1.33 | -0.443 | -2.25 | -5.97 | 0.864
4 | O.O.O.O.O=C([O-])CC(O)(CC(=O)[O-])C(=O)[O-].[Li+].[Li+].[Li+] | 1.75 | 1.97 | 1.43 | 0.467 | -0.0466 | -1.34 | 26.2 | 0.611 | 1.36 | -0.99
5 | C[C@@H]1O[C@@H]1P(=O)(O)O | -0.0235 | -0.548 | -0.0992 | 1.37 | 2.18 | 1.12 | 0.39 | -0.299 | 0.0548 | 1.68
6 | O=C1C(=O)c2ccccc2C(O)=C1C1CCC(c2ccc(Cl)cc2)CC1 (stereo not given) | 1.86 | -1.09 | 2.26 | 2 | 1.71 | 0.641 | 2.01 | 3.44 | 2.48 | 1.82
7 | CCn1nc(C(=O)O)c(=O)c2cc3c(cc21)OCO3 | 0.16 | 0.624 | -0.169 | -0.854 | 0.711 | 1.66 | 0.841 | -0.519 | -0.803 | 0.089
8 | CCCCCCCCCC(=O)N[C@@H](Cc1c[nH]c2ccccc12)C(=O)N[C@@H](CC(N)=O)C(=O)N[C@@H](CC(=O)O)C(=O)N[C@@H]1C(=O)NCC(=O)N[C@@H](CCCN)C(=O)N[C@@H](CC(=O)O)C(=O)N[C@H](C)C(=O)N[C@@H](CC(=O)O)C(=O)NCC(=O)N[C@H](CO)C(=O)N[C@@H]([C@H](C)CC(=O)O)C(=O)N[C@@H](CC(=O)c2ccccc2N)C(=O)O[C@@H]1C | -2.71 | -1.3 | -0.801 | -2.61 | -1.25 | -2.93 | -6.45 | -2.57 | -3.09 | -1.13
9 | O=C(O)COCCN1CCN(C(c2ccccc2)c2ccc(Cl)cc2)CC1 (stereo not given) | 1.96 | 2.21 | 3.97 | 2.72 | 4.64 | 3.15 | 3.36 | -0.252 | 2.48 | 0.283
10 | COc1ccc2[nH]cc(CCNC(C)=O)c2c1 | -2.35 | -0.423 | -1.32 | -1.49 | -1.11 | -2.19 | -1.52 | -1.67 | -0.827 | -1.28
11 | COC(=O)N[C@H](C(=O)N[C@@H](Cc1ccccc1)[C@@H](O)CN(Cc1ccc(-c2ccccn2)cc1)NC(=O)[C@@H](NC(=O)OC)C(C)(C)C)C(C)(C)C | -2.79 | -2.21 | 1.19 | -1.97 | -2.26 | -3.15 | -5.7 | -0.315 | -14.4 | 0.413
12 | CN(C(=O)CN(CCO)CC(=O)N(C)C(C)(C)Cc1ccccc1)C(C)(C)Cc1ccccc1 | 11.3 | 3.37 | 29 | 4.47 | 9.74 | 2.56 | 53.1 | 3.05 | 6.12 | 10.4
13 | Nc1ccc(C(=O)O)c(O)c1 | 0.612 | 1.18 | 0.982 | 0.745 | 1.12 | 1.72 | -0.259 | 0.343 | -1.22 | -1.06
14 | CCN[C@H]1C[C@H](C)S(=O)(=O)c2sc(S(N)(=O)=O)cc21 | 1.81 | -1.68 | 1.05 | 0.778 | 2.3 | 0.627 | 4.56 | -0.668 | 4.36 | 0.067
15 | Nc1ccc(S(N)(=O)=O)cc1 | -0.377 | 1.14 | 0.22 | 1.31 | 2.44 | 0.596 | -1.62 | -1.35 | 0.652 | 1.2
16 | N[C@@H](CSCCCO)C(=O)O | -3.76 | -2.47 | 0.0116 | -2.7 | -4.4 | -5.11 | 22.1 | -4.19 | -9.19 | -0.641
17 | O=C([O-])c1ccccc1O.[Na+] | 1.02 | 2.5 | 2.56 | 1.21 | 1.15 | -1.22 | 28.2 | 1.6 | -4.02 | 0.791
18 | Clc1ccccc1C(c1ccccc1)(c1ccccc1)n1ccnc1 | 3.31 | 0.662 | 3.85 | 6.07 | 16.9 | 14.3 | 31.3 | 26.9 | 2.55 | 42.1

Row | Structure (SMILES) | growth inhibition (DIPGX29) [%] | growth inhibition (DIPGX37) [%] | growth inhibition (DIPGX7) [%] | growth inhibition (DIPGX9) [%] | growth inhibition (HGGX39) [%] | growth inhibition (HGGX6) [%] | growth inhibition (HNSC) [%] | growth inhibition (SUDIPGIV) [%] | growth inhibition (SUDIPGVI) [%] | growth inhibition (SUDIPGXIII) [%]
19 | O=c1ccn([C@@H]2O[C@H](CO)[C@@H](O)[C@H]2O)c(=O)[nH]1 | -0.716 | -1.37 | 1.57 | -0.704 | 0.73 | -4.51 | 17.6 | -1.57 | -0.357 | -2.42
20 | C[N+](C)(CCOc1ccccc1)Cc1ccccc1.O=C([O-])c1cc2ccccc2cc1O | -1.73 | 0.336 | -2.4 | -0.621 | -1.29 | -2.23 | -1.38 | 2.44 | 1.1 | -1.56
21 | COC(=O)/C=C/C(=O)OC | -1.63 | 0.743 | -0.432 | -0.334 | 0.42 | -3.26 | 6.49 | -2.1 | -1 | 1.57
22 | CN[C@H]1CC[C@@H](c2ccc(Cl)c(Cl)c2)c2ccccc21 | 13.3 | 6.8 | 6.25 | 4.32 | 7.5 | 7.73 | 55 | 3.54 | 6.72 | 1.68
23 | Cn1ccnc1S | -2.03 | -0.808 | -1.31 | -0.195 | -0.799 | -0.968 | -4.2 | -2.69 | -1.6 | -8.17
24 | NC(=O)Cc1cccc(C(=O)c2ccccc2)c1N | -1.79 | -2.49 | -1.26 | -0.361 | -1.73 | 0.913 | -2.2 | -3.13 | -0.113 | 0.258
25 | C[C@@H](O)[C@H]1C(=O)N2C(C(=O)O)=C(S[C@@H]3CN[C@H](C(=O)N(C)C)C3)[C@H](C)[C@H]12 | -2.93 | 0.205 | -1.37 | -0.242 | -2.33 | -3.05 | 4.4 | -2.08 | -2.04 | 0.717
26 | Cc1cc(C#N)cc(C)c1Oc1nc(Nc2ccc(C#N)cc2)nc(N)c1Br | 3.55 | -3.38 | 9.93 | -0.625 | 6.72 | 6.05 | 35.3 | 1.55 | 15.5 | 27.6
27 | C[C@@H]1C[C@H]2[C@@H]3C[C@H](F)C4=CC(=O)C=C[C@]4(C)[C@@]3(F)[C@@H](O)C[C@]2(C)[C@@]1(O)C(=O)CO | 2.44 | 5.42 | 0.269 | 4.89 | 3.56 | -0.761 | 5.26 | -0.633 | 0.461 | -1.67
28 | NC(=O)N/N=C/c1ccc([N+](=O)[O-])o1 | 0.652 | 0.147 | 0.615 | 0.733 | 1.49 | 0.622 | 2.46 | -1.17 | 1.04 | -0.395
29 | CN1CCC(OC(c2ccccc2)c2ccccc2)CC1 | 1.96 | 3.9 | 1.96 | 0.713 | 4.23 | 2.61 | 2.96 | 1.77 | 3.73 | -1.75
30 | CCCCCCCCCCCCCCCC(=O)O[C@@H]1[C@@H](O)[C@@H](O)[C@@H]([C@H](NC(=O)[C@@H]2C[C@@H](CCC)CN2C)[C@H](C)Cl)O[C@@H]1SC | 0.38 | -0.882 | 0.64 | -0.0578 | 2.42 | 2.01 | -1.46 | 1.12 | 0.759 | -0.501
31 | Oc1c(Cl)cc(Cl)c2cccnc12 | 4.67 | 3.08 | 4.55 | 5.64 | 6.44 | -1.25 | 44.3 | 3.67 | 4.23 | 2.6
32 | O=C1NCC2(CCN(CCc3ccccc3)CC2)O1 | 0.324 | -0.568 | 0.908 | 1.98 | 1.24 | 0.472 | -0.511 | -1.95 | 0.357 | 0.871
33 | CC(NC(=O)Cc1cc(F)cc(F)c1)C(=O)NC(C(=O)OC(C)(C)C)c1ccccc1 (stereo not given) | 0.109 | -1.56 | 0.0172 | 0.631 | 1.42 | 1.3 | 1.25 | -6.22 | -0.444 | 0.458
34 | c1cnc2cc3c(cc2n1)[C@@H]1CNC[C@H]3C1 | 1.18 | -2.8 | 1.78 | 0.684 | 0.561 | 1.15 | 0.349 | -0.44 | -0.35 | -1.07
35 | CC/C(=C(\c1ccccc1)c1ccc(OCCN(C)C)cc1)c1ccccc1 | 7.72 | 1.28 | 12.1 | 3.63 | 11.1 | 10.5 | 21 | 7.38 | 5.56 | 2.99
